The values below come from article PMC11006913.

What all share (assay): PBM; 200 nM protein, PBS
What all share (details): dsDNA, one strand shown

For assay [1], the target named is T1, SIX6 (Homo sapiens, UniProt O95475 114-200, L167I).
T1 sequence: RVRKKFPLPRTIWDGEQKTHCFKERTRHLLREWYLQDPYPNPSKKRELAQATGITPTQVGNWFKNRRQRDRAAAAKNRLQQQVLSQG

The target of assay [2] is T2, SIX6 (Homo sapiens, UniProt O95475 114-200, L143V).
T2 sequence: T1 sequence with L30V, I54L

In assay [3] the target is T3, SIX6 (Homo sapiens, UniProt O95475 114-200, H141N).
T3 sequence: T1 sequence with H28N, I54L

Assay [4] has as its target T4, SIX6 (Homo sapiens, UniProt O95475 114-200, T165P).
T4 sequence: T1 sequence with T52P, I54L

Assay [5] addresses T5, SIX6 (Homo sapiens, UniProt O95475 114-200, L167M).
T5 sequence: T1 sequence with I54M

In assay [6] the target is T6, SIX6 (Homo sapiens, UniProt O95475 114-200, L143M).
T6 sequence: T1 sequence with L30M, I54L

In assay [7] the target is T7, SIX6 (Homo sapiens, UniProt O95475 114-200, L143I).
T7 sequence: T1 sequence with L30I, I54L

Assay [8] deals with T8, SIX6 (Homo sapiens, UniProt O95475 114-200, T165G).
T8 sequence: T1 sequence with T52G, I54L

Assay [9] addresses T9, SIX6 (Homo sapiens, UniProt O95475 114-200, T139Q).
T9 sequence: T1 sequence with T26Q, I54L

In assay [10] the target is T10, SIX6 (Homo sapiens, UniProt O95475 114-200, T165A).
T10 sequence: T1 sequence with T52A, I54L

The target in assay [11] is T11, SIX6 (Homo sapiens, UniProt O95475 114-200, L167V).
T11 sequence: T1 sequence with I54V

For assay [12], the target named is T12, SIX6 (Homo sapiens, UniProt O95475 114-200).
T12 sequence: T1 sequence with I54L

For assay [13], the target named is T13, SIX6 (Homo sapiens, UniProt O95475 114-200, T165I).
T13 sequence: T1 sequence with T52I, I54L

In assay [14] the target is HOXB9 (Homo sapiens, UniProt P17482 171-250).
The target in assay [15] is HOXB9 (Homo sapiens, UniProt P17482 171-250, R186Q).
In assay [16] the target is HOXA2 (Homo sapiens, UniProt O43364 129-215, R185T).
The target of assay [17] is HOXA2 (Homo sapiens, UniProt O43364 129-215, R185K).
Assay [18] addresses HOXA2 (Homo sapiens, UniProt O43364 129-215, Y150S).
In assay [19] the target is HOXA2 (Homo sapiens, UniProt O43364 129-215).

Residue numbers refer to the chain shown, from its start.

Chain of HOXA2 (Homo sapiens, UniProt O43364 129-215, Y150S) (O43364 129-215 Y150S): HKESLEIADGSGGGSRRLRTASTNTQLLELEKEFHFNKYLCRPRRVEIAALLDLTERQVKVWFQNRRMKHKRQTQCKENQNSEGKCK
Chain of HOXA2 (Homo sapiens, UniProt O43364 129-215) (O43364 129-215): as the sequence (O43364 129-215 Y150S) above, with S22Y counted along it
Chain of HOXA2 (Homo sapiens, UniProt O43364 129-215, R185K) (O43364 129-215 R185K): as the sequence (O43364 129-215 Y150S) above, with S22Y, R57K counted along it
Chain of HOXA2 (Homo sapiens, UniProt O43364 129-215, R185T) (O43364 129-215 R185T): as the sequence (O43364 129-215 Y150S) above, with S22Y, R57T counted along it
Chain of HOXB9 (Homo sapiens, UniProt P17482 171-250) (P17482 171-250): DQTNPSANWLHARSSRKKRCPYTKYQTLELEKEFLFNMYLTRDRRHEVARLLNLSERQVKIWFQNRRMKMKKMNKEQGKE
Chain of HOXB9 (Homo sapiens, UniProt P17482 171-250, R186Q) (P17482 171-250 R186Q): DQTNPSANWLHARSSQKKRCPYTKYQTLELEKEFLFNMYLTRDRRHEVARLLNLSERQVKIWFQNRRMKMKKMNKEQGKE

As to CAGCGCCG, the binding signal with SIX6 [1] is 8.83 upbm affinity estimate (log intensity, higher = more binding, comparable within an allelic series); with SIX6 [2], 8.75 upbm affinity estimate (log intensity, higher = more binding, comparable within an allelic series); with SIX6 [3] it was 8.78 upbm affinity estimate (log intensity, higher = more binding, comparable within an allelic series); in the assay with SIX6 [4], 8.87 upbm affinity estimate (log intensity, higher = more binding, comparable within an allelic series); in the assay with SIX6 [5] it was 8.78 upbm affinity estimate (log intensity, higher = more binding, comparable within an allelic series); in the assay with SIX6 [6], 8.76 upbm affinity estimate (log intensity, higher = more binding, comparable within an allelic series). Besides, the binding signal in the assay with SIX6 [7] was 8.8 upbm affinity estimate (log intensity, higher = more binding, comparable within an allelic series); with SIX6 [8], 8.83 upbm affinity estimate (log intensity, higher = more binding, comparable within an allelic series); with SIX6 [9], 8.77 upbm affinity estimate (log intensity, higher = more binding, comparable within an allelic series); in the assay with SIX6 [10], 8.74 upbm affinity estimate (log intensity, higher = more binding, comparable within an allelic series); with SIX6 [11], 8.79 upbm affinity estimate (log intensity, higher = more binding, comparable within an allelic series); with SIX6 [12], 8.78 upbm affinity estimate (log intensity, higher = more binding, comparable within an allelic series). For the same sequence, in the assay with SIX6 [13], the binding signal was 8.74 upbm affinity estimate (log intensity, higher = more binding, comparable within an allelic series).
Take CCAGACGG: the binding signal with SIX6 [1] is 8.98 upbm affinity estimate (log intensity, higher = more binding, comparable within an allelic series); in the assay with SIX6 [2], 8.84 upbm affinity estimate (log intensity, higher = more binding, comparable within an allelic series); in the assay with SIX6 [3], 8.93 upbm affinity estimate (log intensity, higher = more binding, comparable within an allelic series); in the assay with SIX6 [4], 8.91 upbm affinity estimate (log intensity, higher = more binding, comparable within an allelic series); with SIX6 [5], 9.05 upbm affinity estimate (log intensity, higher = more binding, comparable within an allelic series); in the assay with SIX6 [6], 9.07 upbm affinity estimate (log intensity, higher = more binding, comparable within an allelic series). In addition, the binding signal in the assay with SIX6 [7] is 8.95 upbm affinity estimate (log intensity, higher = more binding, comparable within an allelic series); with SIX6 [8], 9.01 upbm affinity estimate (log intensity, higher = more binding, comparable within an allelic series); with SIX6 [9], 9.12 upbm affinity estimate (log intensity, higher = more binding, comparable within an allelic series); with SIX6 [10], 8.94 upbm affinity estimate (log intensity, higher = more binding, comparable within an allelic series); with SIX6 [11], 9.01 upbm affinity estimate (log intensity, higher = more binding, comparable within an allelic series); in the assay with SIX6 [12], 9.03 upbm affinity estimate (log intensity, higher = more binding, comparable within an allelic series). Besides, the binding signal with SIX6 [13] was 9.05 upbm affinity estimate (log intensity, higher = more binding, comparable within an allelic series).
For the sequence AGTGATAT, the binding signal with SIX6 [1] was 11.3 upbm affinity estimate (log intensity, higher = more binding, comparable within an allelic series); with SIX6 [2], 10.3 upbm affinity estimate (log intensity, higher = more binding, comparable within an allelic series); in the assay with SIX6 [3] it was 11.3 upbm affinity estimate (log intensity, higher = more binding, comparable within an allelic series); with SIX6 [4], 9.9 upbm affinity estimate (log intensity, higher = more binding, comparable within an allelic series); in the assay with SIX6 [5], 10.8 upbm affinity estimate (log intensity, higher = more binding, comparable within an allelic series); with SIX6 [6], 11 upbm affinity estimate (log intensity, higher = more binding, comparable within an allelic series). Moreover, the binding signal with SIX6 [7] is 10.3 upbm affinity estimate (log intensity, higher = more binding, comparable within an allelic series); with SIX6 [8], 11.2 upbm affinity estimate (log intensity, higher = more binding, comparable within an allelic series); with HOXB9 [14], 9.87 upbm affinity estimate (log intensity, higher = more binding, comparable within an allelic series); with SIX6 [9], 11.1 upbm affinity estimate (log intensity, higher = more binding, comparable within an allelic series); with SIX6 [10] it was 11.2 upbm affinity estimate (log intensity, higher = more binding, comparable within an allelic series); in the assay with SIX6 [11], 11 upbm affinity estimate (log intensity, higher = more binding, comparable within an allelic series). Moreover, the binding signal with SIX6 [12] was 11 upbm affinity estimate (log intensity, higher = more binding, comparable within an allelic series); in the assay with SIX6 [13] it was 11.1 upbm affinity estimate (log intensity, higher = more binding, comparable within an allelic series); with HOXB9 [15], 9.76 upbm affinity estimate (log intensity, higher = more binding, comparable within an allelic series).
Consider AGCGCAGG, for which the binding signal with SIX6 [1] was 9.08 upbm affinity estimate (log intensity, higher = more binding, comparable within an allelic series); with SIX6 [2], 8.96 upbm affinity estimate (log intensity, higher = more binding, comparable within an allelic series); with SIX6 [3], 9.05 upbm affinity estimate (log intensity, higher = more binding, comparable within an allelic series); with SIX6 [4], 8.99 upbm affinity estimate (log intensity, higher = more binding, comparable within an allelic series); with SIX6 [5] it was 9.06 upbm affinity estimate (log intensity, higher = more binding, comparable within an allelic series); with SIX6 [6], 9.04 upbm affinity estimate (log intensity, higher = more binding, comparable within an allelic series). In addition, the binding signal in the assay with SIX6 [7] is 9.01 upbm affinity estimate (log intensity, higher = more binding, comparable within an allelic series); with SIX6 [8] it was 9.15 upbm affinity estimate (log intensity, higher = more binding, comparable within an allelic series); with SIX6 [9], 9.1 upbm affinity estimate (log intensity, higher = more binding, comparable within an allelic series); in the assay with SIX6 [10], 9.08 upbm affinity estimate (log intensity, higher = more binding, comparable within an allelic series); with SIX6 [11], 9.04 upbm affinity estimate (log intensity, higher = more binding, comparable within an allelic series); with SIX6 [12], 9.02 upbm affinity estimate (log intensity, higher = more binding, comparable within an allelic series). Besides, the binding signal in the assay with SIX6 [13] was 9.03 upbm affinity estimate (log intensity, higher = more binding, comparable within an allelic series).
For the sequence CGTCGCGC, the binding signal in the assay with SIX6 [1] is 9.07 upbm affinity estimate (log intensity, higher = more binding, comparable within an allelic series); in the assay with SIX6 [2], 9.04 upbm affinity estimate (log intensity, higher = more binding, comparable within an allelic series); in the assay with SIX6 [3], 9.11 upbm affinity estimate (log intensity, higher = more binding, comparable within an allelic series); with SIX6 [4], 9.07 upbm affinity estimate (log intensity, higher = more binding, comparable within an allelic series); in the assay with SIX6 [5] it was 9 upbm affinity estimate (log intensity, higher = more binding, comparable within an allelic series); in the assay with SIX6 [6], 9.11 upbm affinity estimate (log intensity, higher = more binding, comparable within an allelic series). Moreover, the binding signal was 9.05 upbm affinity estimate (log intensity, higher = more binding, comparable within an allelic series) in the assay with SIX6 [7]; 9.08 upbm affinity estimate (log intensity, higher = more binding, comparable within an allelic series) in the assay with SIX6 [8]; 7.22 upbm affinity estimate (log intensity, higher = more binding, comparable within an allelic series) with HOXA2 [16]; 9.27 upbm affinity estimate (log intensity, higher = more binding, comparable within an allelic series) with SIX6 [9]; 9.17 upbm affinity estimate (log intensity, higher = more binding, comparable within an allelic series) in the assay with SIX6 [10]; 10.4 upbm affinity estimate (log intensity, higher = more binding, comparable within an allelic series) in the assay with HOXA2 [17]. Besides, the binding signal is 8.92 upbm affinity estimate (log intensity, higher = more binding, comparable within an allelic series) with SIX6 [11]; 9.06 upbm affinity estimate (log intensity, higher = more binding, comparable within an allelic series) with SIX6 [12]; 8.97 upbm affinity estimate (log intensity, higher = more binding, comparable within an allelic series) with SIX6 [13]; 10.5 upbm affinity estimate (log intensity, higher = more binding, comparable within an allelic series) with HOXA2 [18]; 7.41 upbm affinity estimate (log intensity, higher = more binding, comparable within an allelic series) in the assay with HOXA2 [19].
